Records with an inconclusive call do not appear. Activity calls are given as the source filed them. The call rests on the fitted dose curve; in most records, active means well fitted cell-killing curve with a large enough effect; inconclusive means small, poorly fitted or top-dose-only effect, or effect the other way; inactive means flat fitted curve, though single readings scatter.
system: C33A; experiment: Primary qHTS to identify gynecologic anti-cancer compounds using libraries of approved drugs and bioactive compounds (AID 1345084); details: Gynecologic cancer cell panel viability, ATPlite luminescence, 48 h; series mostly up to 57.5 µM; activity change, negative = cytotoxicity: at the top concentration; further: nearly all actives have a fitted effect of over 55% in size
Summary of the method: (§1)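 ATP-based viability (ATPlite), 1,000 cells/well, 16 h pre-incubation, 48 h compound at 37 C, 5% CO2, 15 min RT before read.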
On the % scale 0 is the no-effect control and ±100 the full control effect.

Row | SMILES | activity change, negative = cytotoxicity
1 | C[C@@H](C1=C(CCN(C)C)Cc2ccccc21)c1ccccn1 | -3.5% (inactive)
2 | O=C1OC2(c3ccccc31)c1cc(I)c(O)c(I)c1Oc1c2cc(I)c(O)c1I | 3.27% (inactive)
3 | CCOCCn1c(C2CCN(CCc3ccc(C(C)(C)C(=O)O)cc3)CC2)nc2ccccc21 | 4.17% (inactive)
4 | O=C(Oc1ccccc1)c1cccc(C(=O)Oc2ccccc2)c1 | -11.4% [at 116 µM] (inactive)
5 | CCc1cc2cc(OC)c(OC)cc2c(Cc2ccccc2)n1 | 14.3% (inactive)
6 | CCOc1ncc(F)c(=O)[nH]1 | 8.47% (inactive)
7 | COCCOCC(OC)OC | 17% (inactive)
8 | O=C(O)c1ccc(OCCN2CCCCC2)cc1 | -2.57% (inactive)
9 | Oc1ccccc1 | -8.85% (inactive)
10 | O=C(OCCN1CCOCC1)c1cccnc1Nc1cccc(C(F)(F)F)c1 | -11% (inactive)
11 | O=C(O)c1ccccc1Nc1cc(Cl)ccc1C(=O)O | -1.92% [at 25.3 µM] (inactive)
12 | COc1ccc2cc(C=O)ccc2c1 | 3.84% (inactive)
13 | COc1ccc2c(c1)c(CC(=O)OC/C=C(\C)CC/C=C(\C)CCC=C(C)C)c(C)n2C(=O)c1ccc(Cl)cc1 | 1.04% (inactive)
14 | O=C(O)[C@@H](O)[C@H](O)[C@H](O)[C@@H](O)C(=O)O | 6.88% (inactive)
15 | CNC(=O)c1c(I)c(NC(C)=O)c(I)c(C(=O)O)c1I | 11.6% (inactive)
16 | NCC[C@H](O)C(=O)N[C@@H]1C[C@H](N)[C@@H](O[C@H]2O[C@H](CN)[C@@H](O)[C@H](O)[C@@H]2O)[C@H](O)[C@@H]1O[C@H]1O[C@H](CO)[C@@H](O)[C@H](N)[C@@H]1O | 13.2% [at 0.462 µM] (inactive)
17 | O=C1Cc2cc(Cl)ccc2N1 | -1.1% (inactive)
18 | CN(C)CCOC1=Cc2ccccc2Sc2ccc(Cl)cc21 | -2.92% (inactive)
19 | CCCCC(CC)CNC(=O)CC(C)OC(=O)CCC(=O)O (stereo not given) | 7.23% (inactive)
20 | C[C@@H]1CCC[C@H](C)N1CCCC(O)(c1ccccc1)c1ccccn1 (stereo not given in full) | -5.43% (inactive)

Row | SMILES | activity change, negative = cytotoxicity
21 | O=C1CCCc2c(O)cccc21 | -7.58% (inactive)
22 | C=CCOc1cc(Cl)ccc1C(=O)NCCN(CC)CC | -11.7% (inactive)
23 | Cc1onc(-c2ccccc2)c1C(=O)Cl | 0.453% (inactive)
24 | CCCCCCOC(=O)NC(=N)c1ccc(NCc2nc3cc(C(=O)N(CCC(=O)OCC)c4ccccn4)ccc3n2C)cc1 | -1.26% (inactive)
25 | CCN1CCN(C(=O)N[C@@H](C(=O)N[C@@H]2C(=O)N3[C@@H]2SC(C)(C)[C@H]3C(=O)O)c2ccccc2)C(=O)C1=O | 1.96% (inactive)
26 | Nc1nc2ccccc2n1Cc1ccc(F)cc1 | -20.7% (inactive)
27 | CCOC(=O)c1cc(=O)c2c(OCC(COc3cccc4oc(C(=O)OCC)cc(=O)c34)OC(=O)[C@@H](N)CCCCN)cccc2o1 | 5.29% (inactive)
28 | CC(C)C(=O)Nc1cccc(C(F)(F)F)c1 | 5.88% (inactive)
29 | C=C(C)C(=O)OCC(O)CO (stereo not given) | 16.3% (inactive)
30 | CCCCN(CCN(CCCC)C(=O)N1CCOCC1)C(=O)N1CCOCC1 | -8.71% (inactive)
31 | CC(Oc1c(Cl)cccc1Cl)C1=NCCN1 (stereo not given) | -0.617% (inactive)
32 | CC(=O)OC/C=C(C)/C=C/C=C(C)/C=C/C1=C(C)CCCC1(C)C | 3.31% (inactive)
33 | CC(C)(C)CC(=O)OCC(=O)[C@@]1(O)CC[C@H]2[C@@H]3CCC4=CC(=O)C=C[C@]4(C)[C@H]3[C@@H](O)C[C@@]21C | -5.1% (inactive)
34 | Cc1ccc(/C=N/n2c(-c3ccccc3)csc2=S)cc1 | 5.84% (inactive)
35 | CO[C@@H]1[C@@H](O[C@@H]2O[C@H](C)[C@@H](O[C@H]3C[C@@](C)(O)[C@@H](O)[C@H](C)O3)[C@H](N(C)C)[C@H]2O)[C@@H](CC=O)C[C@@H](C)[C@@H](O[C@@H]2CC[C@H](N(C)C)[C@@H](C)O2)/C=C/C=C/C[C@@H](C)OC(=O)C[C@H]1OC(C)=O | -1.42% (inactive)
36 | N#CSCC(=O)O | 0.746% (inactive)
37 | Cc1ccc(CCn2c3c(c4cc(Cl)ccc42)CN(C)CC3)cn1 | -0.937% (inactive)
38 | CO/N=C(/C(=O)N[C@@H]1C(=O)N2C(C(=O)OCOC(=O)C(C)(C)C)=C(C)CS[C@H]12)c1csc(N)n1 | -0.987% (inactive)
39 | CC(C)Cc1ccc(C(C)C(=O)OCc2ccccn2)cc1 (stereo not given) | -7.56% (inactive)

system: CAOV3; experiment: as above; details: Gynecologic cancer cell panel viability, ATPlite luminescence, 48 h; series mostly up to 57.5 µM; activity change, negative = cytotoxicity: at the top concentration
Summary of the method: as §1

Row | SMILES | activity change, negative = cytotoxicity
40 | C[C@@H](C1=C(CCN(C)C)Cc2ccccc21)c1ccccn1 | -1.74% (inactive)
41 | O=C1OC2(c3ccccc31)c1cc(I)c(O)c(I)c1Oc1c2cc(I)c(O)c1I | -1.77% (inactive)
42 | O=C(Oc1ccccc1)c1cccc(C(=O)Oc2ccccc2)c1 | -16.7% [at 116 µM] (inactive)
43 | CCc1cc2cc(OC)c(OC)cc2c(Cc2ccccc2)n1 | -4.84% (inactive)
44 | CCOc1ncc(F)c(=O)[nH]1 | 6.43% (inactive)
45 | O=C(O)c1ccc(OCCN2CCCCC2)cc1 | 5.64% (inactive)
46 | Oc1ccccc1 | -6.68% (inactive)
47 | O=C(OCCN1CCOCC1)c1cccnc1Nc1cccc(C(F)(F)F)c1 | -20.4% (inactive)
48 | O=C(O)c1ccccc1Nc1cc(Cl)ccc1C(=O)O | -6.73% [at 25.3 µM] (inactive)
49 | COc1ccc2c(c1)c(CC(=O)OC/C=C(\C)CC/C=C(\C)CCC=C(C)C)c(C)n2C(=O)c1ccc(Cl)cc1 | 9.02% (inactive)
50 | O=C(O)[C@@H](O)[C@H](O)[C@H](O)[C@@H](O)C(=O)O | 1.28% (inactive)
51 | CNC(=O)c1c(I)c(NC(C)=O)c(I)c(C(=O)O)c1I | 1.7% (inactive)
52 | NCC[C@H](O)C(=O)N[C@@H]1C[C@H](N)[C@@H](O[C@H]2O[C@H](CN)[C@@H](O)[C@H](O)[C@@H]2O)[C@H](O)[C@@H]1O[C@H]1O[C@H](CO)[C@@H](O)[C@H](N)[C@@H]1O | 10.2% [at 0.462 µM] (inactive)
53 | O=C1Cc2cc(Cl)ccc2N1 | 14.4% (inactive)
54 | CN(C)CCOC1=Cc2ccccc2Sc2ccc(Cl)cc21 | 0% (inactive)
55 | CCCCC(CC)CNC(=O)CC(C)OC(=O)CCC(=O)O (stereo not given) | -9.71% (inactive)
56 | C[C@@H]1CCC[C@H](C)N1CCCC(O)(c1ccccc1)c1ccccn1 (stereo not given in full) | 11.7% (inactive)
57 | O=C1CCCc2c(O)cccc21 | -20.2% (inactive)

Row | SMILES | activity change, negative = cytotoxicity
58 | C=CCOc1cc(Cl)ccc1C(=O)NCCN(CC)CC | 11.5% (inactive)
59 | Cc1onc(-c2ccccc2)c1C(=O)Cl | 25.8% (inactive)
60 | CCCCCCOC(=O)NC(=N)c1ccc(NCc2nc3cc(C(=O)N(CCC(=O)OCC)c4ccccn4)ccc3n2C)cc1 | -7.73% (inactive)
61 | CCN1CCN(C(=O)N[C@@H](C(=O)N[C@@H]2C(=O)N3[C@@H]2SC(C)(C)[C@H]3C(=O)O)c2ccccc2)C(=O)C1=O | -5.39% (inactive)
62 | Nc1nc2ccccc2n1Cc1ccc(F)cc1 | 1.87% (inactive)
63 | CCOC(=O)c1cc(=O)c2c(OCC(COc3cccc4oc(C(=O)OCC)cc(=O)c34)OC(=O)[C@@H](N)CCCCN)cccc2o1 | 19.8% (inactive)
64 | CC(C)C(=O)Nc1cccc(C(F)(F)F)c1 | 16.7% (inactive)
65 | C=C(C)C(=O)OCC(O)CO (stereo not given) | 5.8% (inactive)
66 | CCCCN(CCN(CCCC)C(=O)N1CCOCC1)C(=O)N1CCOCC1 | -13.7% (inactive)
67 | CC(Oc1c(Cl)cccc1Cl)C1=NCCN1 (stereo not given) | -22.8% (inactive)
68 | CC(=O)OC/C=C(C)/C=C/C=C(C)/C=C/C1=C(C)CCCC1(C)C | -1.01% (inactive)
69 | CC(C)(C)CC(=O)OCC(=O)[C@@]1(O)CC[C@H]2[C@@H]3CCC4=CC(=O)C=C[C@]4(C)[C@H]3[C@@H](O)C[C@@]21C | -6.77% (inactive)
70 | Cc1ccc(/C=N/n2c(-c3ccccc3)csc2=S)cc1 | -1.94% (inactive)
71 | CO[C@@H]1[C@@H](O[C@@H]2O[C@H](C)[C@@H](O[C@H]3C[C@@](C)(O)[C@@H](O)[C@H](C)O3)[C@H](N(C)C)[C@H]2O)[C@@H](CC=O)C[C@@H](C)[C@@H](O[C@@H]2CC[C@H](N(C)C)[C@@H](C)O2)/C=C/C=C/C[C@@H](C)OC(=O)C[C@H]1OC(C)=O | -0.106% (inactive)
72 | N#CSCC(=O)O | -3.09% (inactive)
73 | Cc1ccc(CCn2c3c(c4cc(Cl)ccc42)CN(C)CC3)cn1 | -3.8% (inactive)
74 | CO/N=C(/C(=O)N[C@@H]1C(=O)N2C(C(=O)OCOC(=O)C(C)(C)C)=C(C)CS[C@H]12)c1csc(N)n1 | 5.42% (inactive)
75 | CC(C)Cc1ccc(C(C)C(=O)OCc2ccccn2)cc1 (stereo not given) | -1.05% (inactive)

From PubChem BioAssay (NCATS)
